Assay results: PubChem BioAssay (NCATS)
Inconclusive results are not listed. Where a call stands in place of a potency, no number is given. Activity calls are given as the source filed them. Unless noted, calls come from the whole dose curve; as a rule, active = well fitted curve in the direction sought with a large enough effect; inconclusive = small, poorly fitted or top-dose-only effect, or another doubt; inactive = no such curve, though single readings can be large; an effect the other way counts as inactive or inconclusive.

How the values were obtained:
[1] = Confirmation and Secondary Assay for Modulators of Hemoglobin Beta Chain Splicing at IVS2 654 locus (AID 910);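 note: HeLa cells stably carrying EGFP split by mutant beta-globin IVS2-654 intron; per-well total GFP intensity by laser scanning cytometry after 2-day treatment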
How it was run: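 Readout: per-well total peak green fluorescence (488 nm ex, 500–520 nm em) from objects 5–250 µm, reflecting correct splicing of an EGFP-654 reporter. Compounds were applied for 2 days at 37 °C to overnight-plated HeLa EGFP-654 cells; controls were DMSO and 500 nM IVS2-654 PNA.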

[2] = Confirmation and Secondary Assay for Modulators of Hemoglobin Beta Chain Splicing at IVS2 705 locus (AID 930);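 note: HeLa cells stably expressing the EGFP-705 splicing reporter; GFP fluorescence per well restored by corrected splicing of the IVS2-705 intron in EGFP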
How it was run: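 Splice-correction reporter: EGFP cDNA split by beta-globin intron 2 bearing the 705 mutation, stably in HeLa. Compound incubation 2 days, 37C; fluorescent objects 5-250 µm summed per well.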

[3] = qHTS Assay for Lipid Storage Modulators (AID 1519; calls by dose curve); conditions: Drosophila S3 cells, BODIPY lipid droplet/cell ratio, laser cytometry, cells loaded with oleic acid; for activity change, negative = inhibition: at 57.5 µM (top of the series)
How it was run: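 Cells seeded at 5,000 per well were treated with compounds over a concentration series and loaded with oleic acid (400 uM, as added). Lipid droplet fluorescence (488 nm excitation, 500-530 nm channel) was read by laser-scanning cytometry and normalized to 20 uM Triacsin C.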

[4] = molecular target: Ubiquitin carboxyl-terminal hydrolase 1 (Homo sapiens) (UniProt O94782); test: Inhibitors of USP1/UAF1: Pilot qHTS (AID 504865);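 note: rhodamine fluorescence freed from ubiquitin-rhodamine substrate followed over time; top concentration of the series differs between compounds; nearly all actives have a fitted effect of over 35% in size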
Ubiquitin carboxyl-terminal hydrolase 1 (Homo sapiens), sequence (O94782 whole entry, looked up): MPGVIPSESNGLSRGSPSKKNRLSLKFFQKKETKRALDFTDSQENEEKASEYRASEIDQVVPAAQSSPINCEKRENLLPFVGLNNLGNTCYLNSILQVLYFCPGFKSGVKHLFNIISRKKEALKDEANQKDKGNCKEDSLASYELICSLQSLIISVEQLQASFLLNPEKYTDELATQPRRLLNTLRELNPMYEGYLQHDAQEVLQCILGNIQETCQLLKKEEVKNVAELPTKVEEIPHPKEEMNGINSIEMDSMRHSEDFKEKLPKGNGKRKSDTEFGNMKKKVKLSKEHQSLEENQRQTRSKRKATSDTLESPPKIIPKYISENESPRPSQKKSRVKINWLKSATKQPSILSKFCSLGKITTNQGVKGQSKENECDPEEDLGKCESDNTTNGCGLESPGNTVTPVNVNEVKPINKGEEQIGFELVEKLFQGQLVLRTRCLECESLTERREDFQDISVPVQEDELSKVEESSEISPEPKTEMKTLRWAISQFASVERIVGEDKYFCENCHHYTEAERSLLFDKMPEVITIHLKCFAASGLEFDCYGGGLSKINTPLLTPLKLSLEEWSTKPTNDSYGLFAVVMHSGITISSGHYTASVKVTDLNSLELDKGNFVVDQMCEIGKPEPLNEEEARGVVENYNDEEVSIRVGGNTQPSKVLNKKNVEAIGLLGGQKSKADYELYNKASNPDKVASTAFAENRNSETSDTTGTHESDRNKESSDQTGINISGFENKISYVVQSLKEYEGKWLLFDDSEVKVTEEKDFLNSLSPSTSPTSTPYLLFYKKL
How it was run: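 USP1/UAF1 complex (1nM) preincubated with compound 15 min at room temperature, then Ub-Rho substrate (150nM final) added. Fluorescence read kinetically at 480/540 nm, 6 reads every 60 seconds. Buffer: 50mM HEPES pH 7.8, 0.5mM EDTA, 0.1 mg/ml BSA, 1mM TCEP, 0.01% Tween-20.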

[5] = measured here: cell count channel max response
[6] = measured here: lipid channel max response

SMILES	Potency [1]	Potency [2]	activity change, negative = inhibition [3]	max response [3, 5]	max response [3, 6]	Potency [4]
C[N+](C)(C)CCOP(=O)([O-])OP(=O)(O)OCC1OC(n2ccc(N)nc2=O)C(O)C1O (centres undefined)	inactive	inactive	5.88% (inactive)	9.36%	16.8%	inactive
NC1(C(=O)O)CCCC1	inactive	inactive	-0.822% (inactive)	7.47%	7.88%	inactive
O=C(O)C1=CC(O)[C@@H](O)C(O)C1 (some centres undefined)	inactive	inactive	3.18% (inactive)	15.5%	22.2%	inactive
CC1(C)CC[C@]2(C(=O)O)CC[C@@]3(C)C(=CCC4[C@@]5(C)CCC(O)[C@@](C)(CO)C5CC[C@@]43C)C2C1 (some centres undefined)	inactive	inactive	1.32% (inactive)	5.6%	17.6%	inactive
COC(=O)C(N)CS (centres undefined)	inactive	inactive	6.93% (inactive)	11.1%	22.7%	inactive
CC(=O)OCC(=O)[C@@]1(O)CCC2C3CC[C@H]4CC(O)CC[C@@]4(C)C3C(=O)C[C@]21C (some centres undefined)	inactive	inactive	4.69% (inactive)	-0.527%	6.2%	inactive
Cc1cc(=O)oc2c(O)c(O)ccc12	inactive	inactive	-5.44% (inactive)	-3.48%	-9.34%	inactive
CC(CCC(=O)O)C1CCC2C3C(O)C[C@@H]4CC(O)CC[C@@]4(C)C3CC(O)[C@]12C (some centres undefined)	inactive	inactive	4.41% (inactive)	-4.16%	0.136%	inactive
CC(=O)OCC(=O)[C@@]12OC(C)(C)OC1CC1C3CC(F)C4=CC(=O)C=C[C@@]4(C)[C@@]3(F)C(O)C[C@]12C (some centres undefined)	inactive	inactive	5.49% (inactive)	3.91%	12.9%	inactive
NC(Cn1ccc(=O)c(O)c1)C(=O)O (centres undefined)	inactive	inactive	3.76% (inactive)	3.01%	10.8%	inactive
COC1C[C@@H](O[C@@H]2C(C)C(=O)OC(C)C(C)[C@H](OC(C)=O)C(C)C(=O)[C@@]3(CO3)CC(C)C(OC3OC(C)CC(N(C)C)[C@H]3OC(C)=O)C2C)OC(C)[C@@H]1OC(C)=O (some centres undefined)	inactive	inactive	6.97% (inactive)	18.9%	24.4%	inactive
C=C1CCC2C(CC2(C)C)C(=C)CC/C1=N/O (centres undefined)	inactive	inactive	4.06% (inactive)	4.09%	9.2%	inactive
CC(=O)OC1C(=O)[C@@]2(C)C(O)CC3OC[C@]3(OC(C)=O)C2C(OC(=O)c2ccccc2)[C@]2(O)CC(OC(=O)C(O)C(NC(=O)c3ccccc3)c3ccccc3)C(C)=C1C2(C)C (some centres undefined)	inactive	inactive	-3.78% (inactive)	1.34%	-0.503%	inactive
C#C[C@]1(O)CCC2C3CCC4=Cc5oncc5C[C@@]4(C)C3CC[C@@]21C (some centres undefined)	inactive	inactive	9.19% (inactive)	9.5%	21.9%	inactive
COC1C=CC23c4cc5c(cc4CN(CC2O)C3C1)OCO5 (centres undefined)	inactive	inactive	-1.59% (inactive)	30.3%	31.3%	inactive
CC1CC[C@@]2(C(=O)O)CCC3(C)C(=CCC4[C@]5(C)CC(O)C(O)[C@](C)(CO)C5C(O)C[C@@]43C)C2C1C (some centres undefined)	inactive	inactive	7.29% (inactive)	14.9%	28.6%	inactive
CC1(C)OC2CC3C4CC(F)C5=CC(=O)CC[C@@]5(C)C4C(O)C[C@@]3(C)[C@]2(C(=O)CO)O1 (some centres undefined)	inactive	inactive	4.43% (inactive)	7.91%	15.6%	inactive
Oc1ccc(C2Oc3cc(O)cc(O)c3CC2O)cc1 (centres undefined)	inactive	inactive	14.6% (inactive)	-6.15%	20.5%	inactive
COc1ccc(-c2oc3cc(O[C@@H]4OC(CO)C(O)C(O)C4O)c(OC)c(O)c3c(=O)c2OC)cc1O (some centres undefined)	inactive	inactive	2.95% (inactive)	-7.2%	-6.13%	inactive
CC(=O)OC1C[C@]2(C)C(C(C)=O)CCC2C2CCC3=CC(=O)CC[C@@]3(C)C12 (some centres undefined)	inactive	inactive	9.05% (inactive)	25.2%	39.7%	inactive
CC(N)C(O)c1cccc(O)c1 (centres undefined)	inactive	inactive	8.66% (inactive)	6.62%	19.6%	inactive
O=C(O)CCC(=O)C(=O)O (tested in a mixture with another compound)	inactive	inactive	3.77% (inactive)	11.4%	18.6%	inactive
COc1ccc(-c2cc(=O)c3c(O)c(OC)c(OC)c(OC)c3o2)cc1OC	inactive	inactive	-11% (inactive)	-6.36%	-17.8%	inactive
CC1=C(C(=O)O)N2C(=O)C(NC(=O)C(N)c3ccc(O)cc3)C2SC1 (centres undefined)	inactive	inactive	7.51% (inactive)	4.8%	14.9%	inactive
